Screening data: PubChem, National Center for Advancing Translational Sciences (NCATS)
Sm TGR inh = qHTS Assay for the Inhibitors of Schistosoma Mansoni Peroxiredoxins. Potency, µM (series often up to 114 µM), inactives show at the top dose activity change, negative = inhibition, hits mostly inhibitors. purified TGR, DTNB reduction, TNB absorbance 405 nm. 3% of 360,000 active. Schistosoma mansoni thioredoxin glutathione reductase (TGR), Q962Y6. AID 485364, 2010; further: on the % scale 0 is the no-effect control and ±100 the full control effect; nearly all actives have a fitted effect of over 60% in size
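TGR 20 nM + NADPH 100 uM (dispensed conc.), cpd preinc 15 min RT; start with NADPH (500 uM addition) then DTNB (15 mM addition). Kinetic TNB absorbance, 405 nm filter. Four-parameter Hill fit across titration.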
SARS PLP yeast = qHTS of Yeast-based Assay for SARS-CoV PLP; 0.19% of 330,000 active; Potency, µM (top dose mostly 32.9 µM), for inactives: at the highest dose activity, positive = growth rescue, most hits filed as activators; S. cerevisiae expressing SARS-CoV PLpro, growth rescue; calls by dose curve; further: 0% is about no effect; nearly all actives have a fitted effect of over 55% in size
Pf growth 48h = Primary qHTS for delayed death inhibitors of the malarial parasite plastid, 48 hour incubation; 5.9% of 310,000 active; P. falciparum luciferase growth in erythrocytes, 48 h; Potency, µM (series often up to 28.7 µM), for the others: at the top dose activity change, negative = inhibition, usual class: inhibitors; further: on the % scale 0 is the no-effect control and ±100 the full control effect
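Cell-based growth assay: transgenic P. falciparum expressing firefly luciferase, cultured in red cells within RPMI 1640 containing 0.5% w/v Albumax, 24 mM bicarbonate and gentamycin. A drop in luciferase activity indicates inhibition.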
Pf growth 96h = Primary qHTS for delayed death inhibitors of the malarial parasite plastid, 96 hour incubation; Potency, µM (doses to about 28.7 µM), inactives show at the highest dose activity change, negative = inhibition, usual class: inhibitors; 6.9% of 320,000 active; P. falciparum luciferase reporter growth, 96 h; further: on the % scale 0 is the no-effect control and ±100 the full control effect
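Cell-based qHTS: luciferase-tagged P. falciparum in erythrocytes (2% hematocrit, 0.05% parasitemia final) incubated with compounds for 96 hours, 37 C, 5% CO2; luciferase detection reagent then added and luminescence measured.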
Starred values were filed as active, the others as inactive; u = inconclusive; x = no result given; [ ] = dose if it differs, or a comment. This is a sample that favours compounds with a hit; in the whole collection about 12% have one here. Unless noted, the call rests on the fitted dose curve; in most records, active means well fitted curve in the direction sought with a large enough effect; inconclusive means small, poorly fitted or top-dose-only effect, or another doubt; inactive means no such curve, though single readings can be large; an effect the other way counts as inactive or inconclusive. Potency means the concentration at half of the fitted maximal effect.

SMILES	Sm TGR inh	SARS PLP yeast	Pf growth 48h	Pf growth 96h
COc1ccc2c(c1)c1c(c(=O)n(-c3cccc(C)c3)c(=O)n1Cc1cccc(Cl)c1)n2C	1%	x	x	x
Cc1ccc(Sc2ncccc2C(=O)N(C)Cc2cccs2)c(C)c1	2%	-9%	u	u
CCOc1cc(CNC(=O)c2ccc3c(c2)nc2n3CCCCC2)ccc1OC	-5%	x	x	x
Cc1cc(=O)[nH]c(SCC(=O)Nc2ccc(F)cc2)c1C#N	2%	-1%	10%	33%
O=C(CN1C(=O)S/C(=C\c2cccs2)C1=O)Nc1ccc(O)c(C(=O)O)c1	-3%	8%	-12%	10µM*
Cc1ccc(S(=O)(=O)c2c(O)c3ccc(C(=O)O)cc3[nH]c2=O)cc1	-15%	0%	3%	5%
COc1cc(C(=O)Nc2ccc(C)cc2C(NCC(=O)NN)c2ccccc2)cc(OC)c1OC (stereo unspecified)	-18%	-2%	5%[0.00184 µM]	4.7µM*
O=C(Nc1ccc(F)cc1F)c1c(C(F)(F)F)ccnc1Oc1ccc(Cl)cc1	-3%	0%	u	u
O=C(CCC1CCCN(C(=O)c2cccnc2)C1)NCc1ccccc1F (stereo unspecified)	-6%	-2%	12%	-13%
CCOc1ccc(CCNC(=O)c2cc(=O)[nH]c3ccc(S(=O)(=O)N(CC)CC)cc23)cc1OCC	7%	5%	15µM*	u
CCCCC(CC)CNC(=O)CCCc1nnc2n(CCC)c(=O)c3sccc3n12 (stereo unspecified)	2%	x	x	x
Cc1ccc(Nc2ncnc3sc(C)c(C)c23)cc1	-15%	13%	113%	9.3µM*
CCOc1ccc(S(=O)(=O)N2CCC(C(=O)N3CCN(c4ccccc4F)CC3)CC2)cc1C	-20%	-3%	-19%	2%
COc1c(OC)c(O)c2c(=O)c(O)c(-c3ccccc3)oc2c1OC	1%	2%	35%	11%
[O-][n+]1c2c(c3c4non(O)c4ccc31)CCCC2	-26%	-51%	x	12µM*
CC(C)CCn1c(SCc2c(F)cccc2Cl)nc2ccsc2c1=O	11%	x	x	x
CCOC(=O)N1CCN(C(=O)c2ccc3c(c2)N(Cc2cccc(Cl)c2)C(=O)c2ccccc2S3=O)CC1 (stereo unspecified)	-10%	-4%	7.4µM*	19%
COC(=O)CCC(=O)OC1(C)C(=O)C=C2C=C(C3CC3)N(CCc3ccccn3)C=C2C1=O (stereo unspecified)	2%	-2%	24%	u
Cc1nc2ccccc2n1/N=C/c1ccc([N+](=O)[O-])s1	-13%	-30%	4.1µM*	4.1µM*
COc1ccc(OC)c(-n2nnnc2SCC(=O)N2CCN(C(=O)c3ccco3)CC2)c1	-19%	0%	-9%	u
CCCCN(CC)CCCNC(=O)CS(=O)(=O)Cc1nc(-c2ccc(C)cc2)oc1C	-15%	x	x	x
CC(=O)OCC1=C(C(=O)O)N2C(=O)C(NC(=O)CCn3nc(C)c(Cl)c3C)C2SC1 (stereo unspecified)	28µM*	-5%	13%	-5%
COc1cc(/C=C/C(=O)N2C(=O)c3cccc(N)c3C2=O)cc(OC)c1OC	-9%	-19%	u	u
Fc1ccccc1CSc1nnc(-c2cnccn2)n1Cc1ccco1	-21%	9%	u	x
Cc1ccc(-c2nn(-c3cc(Cl)ccc3[N+](=O)[O-])c(=O)c3ccccc23)cc1C	-6%	3%	5.2µM*	u
SMILES	Sm TGR inh	SARS PLP yeast	Pf growth 48h	Pf growth 96h
COc1ccc(CN2CCNC(=O)C2CC(=O)NCCCn2nnc3ccccc32)cc1C (stereo unspecified)	-17%	u	-7%	23%
O=C1CN(CC(=O)N2CCOCC2)c2ccccc2O1	20µM*	-23%	u	45%
Fc1ccc(N2CCN(C(c3cccs3)c3nnnn3C3CCCC3)CC2)cc1 (stereo unspecified)	-24%	-4%	10µM*	7%
Cc1onc(-c2c(Cl)cccc2Cl)c1/C(N)=N/OC(=O)C(C)(C)C	6%	-3%	12µM*	8.3µM*
COc1cc2c(cc1OC)CN(C(=O)/C=C/c1ccc(F)cc1)CC2	4%	-6%	u	u
CCOc1cccc2cc(C(=O)Oc3ccc(OC)cc3)c(=O)oc12	40µM*	0%	2%	78%
CC(O)c1nc2cc([N+](=O)[O-])ccc2n1Cc1ccccc1 (stereo unspecified)	-3%	1%	13µM*	-14%
Cc1ccc(N=C(NOC(=O)c2ccccc2)c2nonc2N)c(C)c1	12%	-7%	u	5.9µM*
N#Cc1ccc(-c2csc(NC(=O)/C=C/c3cccs3)n2)cc1	-4%	-8%	u	10µM*
CN(C)C1(CNC(=O)COc2cccc(Cl)c2)CCCCC1	-4%	x	x	x
